Measurements as given in article PMC5540273 (PLoS ONE, 2017).

How the values were obtained:
Conditions in all cases: concentration: 1 μM, replicates: in singlicate; n = 1
RIPK4 = system: RIPK4
RIPK5 = system: RIPK5
ROCK1 = system: ROCK1
ROCK2 = system: ROCK2
ROS1 = system: ROS1
[1] = system: RPS6KA4(Kin.Dom.1-N-terminal)
[2] = system: RPS6KA4(Kin.Dom.2-C-terminal)
[3] = system: RPS6KA5(Kin.Dom.1-N-terminal)
[4] = system: RPS6KA5(Kin.Dom.2-C-terminal)
[5] = system: T1, RSK1(Kin.Dom.1-N-terminal)
T1 construct: gene RPS6KA1

[6] = system: T2, RSK1(Kin.Dom.2-C-terminal)
T2 construct: gene RPS6KA1

[7] = system: T3, RSK2(Kin.Dom.1-N-terminal)
T3 construct: gene RPS6KA3

[8] = system: T4, RSK2(Kin.Dom.2-C-terminal)
T4 construct: gene RPS6KA3

[9] = system: T5, RSK3(Kin.Dom.1-N-terminal)
T5 construct: gene RPS6KA2

[10] = system: T6, RSK3(Kin.Dom.2-C-terminal)
T6 construct: gene RPS6KA2

[11] = system: T7, RSK4(Kin.Dom.1-N-terminal)
T7 construct: gene RPS6KA6

[12] = system: T8, RSK4(Kin.Dom.2-C-terminal)
T8 construct: gene RPS6KA6

S6K1 = system: S6K1
SBK1 = system: SBK1
SGK2 = system: SGK2
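Further: KINOMEscan kinase panel screen.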

Row | SMILES | %Inh (RIPK4) | %Inh (RIPK5) | %Inh (ROCK1) | %Inh (ROCK2) | %Inh (ROS1) | %Inh [1] | %Inh [2] | %Inh [3] | %Inh [4] | %Inh [5] | %Inh [6] | %Inh [7] | %Inh [8] | %Inh [9] | %Inh [10] | %Inh [11] | %Inh [12] | %Inh (S6K1) | %Inh (SBK1) | %Inh (SGK2)
1 | CS(=O)(=O)CCNCc1nc(-c2ccc3ncnc(Nc4ccc(OCc5ccccc5)c(Cl)c4)c3c2)cs1.Cl [GW582764] | 1% | 0% | 45% | 38% | 0% | 17% | 0% | 3% | 0% | 25% | 0% | 15% | 2% | 9% | 0% | 0% | 8% | 6% | 23% | 0%
2 | CSc1ccc(-c2nc3n(c2-c2ccncc2)CCC3)cc1 [SKF-105561] | 13% | 17% | 23% | 0% | 6% | 6% | 10% | 5% | 0% | 0% | 62% | 0% | 20% | 0% | 35% | 8% | 70% | 0% | 30% | 7%
3 | CNc1nc(-c2ccc3c(N)n[nH]c3c2)cc(N2C[C@@H](C(=O)Nc3ccccc3)CC[C@H]2C)n1 [GSK2298859] | 0% | 0% |  | 61% | 36% | 22% | 0% | 29% | 50% | 0% | 0% | 0% | 0% | 7% | 3% | 0% | 23% | 0% | 4% | 0%
4 | Cc1nccc(-c2c(-c3ccc(F)cc3)ncn2CCCN2CCOCC2)n1.Cl [SB-282975] | 33% | 13% | 0% | 0% | 23% | 100% | 15% | 5% | 8% | 0% | 5% | 29% | 44% | 9% | 0% | 22% | 6% | 9% | 29% | 27%
5 | O=C(Nc1n[nH]c2nc(-c3cccs3)c(Br)cc12)C1CC1 [SB-735297] | 7% | 3% | 0% | 0% | 6% | 0% | 8% | 10% | 4% | 14% | 0% | 22% | 0% | 0% | 0% | 98.9% | 20% | 22% | 11% | 27%
6 | CNc1cc(-c2ccc3c(N)n[nH]c3c2)nc(N)n1 [GSK2224810] | 64% | 0% |  | 29% | 17% | 0% | 15% | 0% | 35% | 2% | 26% | 14% | 0% | 1% | 0% | 37% | 37% | 0% | 7% | 0%
7 | c1ccc(-c2ccnc3[nH]ccc23)cc1 [SB-693578] | 28% | 7% | 90% | 88% | 0% | 0% | 8% | 5% | 26% | 28% | 0% | 30% | 27% | 0% | 0% | 29% | 17% | 26% | 17% | 4%
8 | COc1ccc(Nc2nccc(N3CCC(NC(=O)C(C)c4ccc(Cl)cc4)C3)n2)cc1 (centres unmarked) [GSK1379735] | 4% | 12% | 11% | 4% | 17% | 5% | 0% | 21% | 0% | 31% | 0% | 5% | 7% | 14% | 0% | 0% | 7% | 2% | 0% | 11%
9 | CNCc1ccc2nc(NC(=O)c3ccc(C(C)(C)C)cc3)cn2c1 | 14% | 11% | 5% | 13% | 9% | 9% | 9% | 0% | 0% | 0% | 8% | 32% | 37% | 1% | 0% | 27% | 7% | 17% | 27% | 12%
10 | O=C1NC(=O)C(c2ccc(Cl)cc2)=C1Nc1cccc(Cl)c1 [SB-317651] | 46% | 0% | 7% | 0% | 0% | 86% | 0% | 1% | 0% | 12% | 0% | 23% | 0% | 18% | 23% | 0% | 13% | 36% | 0% | 6%
11 | COC(=O)c1cccc(NC(=O)NC2CCN(c3ccnc(Nc4ccc(OC)cc4)n3)C2)c1 (centres unmarked) [GSK1379746] | 13% | 0% | 2% | 44% | 0% | 14% | 0% | 17% | 0% | 3% | 0% | 0% | 0% | 0% | 0% | 0% | 0% | 14% | 0% | 0%
12 | COc1nccc(-c2c(-c3ccc(F)cc3)ncn2CCCN2CCOCC2)n1 [SB-282852] | 47% | 6% | 32% | 20% | 0% | 17% | 0% | 0% | 0% | 0% | 11% | 27% | 17% | 0% | 38% | 0% | 36% | 29% | 0% | 36%
13 | CNC(=O)c1ccc(C)c(-n2c(C)cc(OCc3ccc(F)cc3F)c(Br)c2=O)c1 | 0% | 0% | 0% | 0% | 15% | 67% | 0% | 0% | 0% | 0% | 0% | 0% | 0% | 10% | 0% | 0% | 0% | 0% | 0% | 0%
14 | COc1ccc(Nc2nccc(N3CCC(NC(=O)c4cc5ccccc5s4)C3)n2)cc1 (centres unmarked) [GSK1379738] | 20% | 7% | 8% | 21% | 0% | 15% | 0% | 0% | 0% | 22% | 4% | 10% | 4% | 1% | 0% | 0% | 0% | 0% | 2% | 0%
15 | Nc1cccc(-c2ccc3c(N)n[nH]c3c2)n1 [GSK2192730] | 41% | 0% | 0% | 0% | 0% | 0% | 0% | 0% | 4% | 24% | 21% | 3% | 0% | 6% | 19% | 0% | 17% | 7% | 2% | 6%
16 | Fc1ccc(-c2nn3cccc(F)c3c2-c2ccncc2)cc1 [GW475620] | 0% | 50% | 22% | 0% | 0% | 38% | 0% | 33% | 0% | 0% | 24% | 9% | 33% | 7% | 0% | 16% | 78% | 5% | 12% | 11%

Row | SMILES | %Inh (RIPK4) | %Inh (RIPK5) | %Inh (ROCK1) | %Inh (ROCK2) | %Inh (ROS1) | %Inh [1] | %Inh [2] | %Inh [3] | %Inh [4] | %Inh [5] | %Inh [6] | %Inh [7] | %Inh [8] | %Inh [9] | %Inh [10] | %Inh [11] | %Inh [12] | %Inh (S6K1) | %Inh (SBK1) | %Inh (SGK2)
17 | NS(=O)(=O)c1cccc(N/C=C2\C(=O)Nc3ccc(S(=O)(=O)Cc4c(Cl)cccc4Cl)cc32)c1 [GSK398099] | 14% | 0% | 0% | 2% | 0% | 2% | 0% | 0% | 0% | 11% | 100% | 6% | 0% | 10% | 0% | 0% | 2% | 0% | 21% | 8%
18 | Nc1ncnc2occ(-c3ccc4c(c3)CCN4C(=O)Cc3cc(F)ccc3F)c12 [GSK2645446] | 0% | 12% | 12% | 11% | 2% | 14% | 0% | 2% | 1% | 0% | 0% | 0% | 7% | 0% | 16% | 0% | 15% | 0% | 10% | 0%
19 | Cc1ccc(NC(=O)c2ccc(Cl)cc2)cc1-c1ccc(C(=O)Nc2ccncc2)cc1 [GSK1398467] | 9% | 0% | 0% | 17% | 8% | 13% | 0% | 17% | 49% | 10% | 0% | 4% | 2% | 8% | 22% | 0% | 10% | 7% | 0% | 0%
20 | CC[C@@H]1CO[C@H](C(=O)Nc2ccccc2)CN1c1cc(-c2ccc3c(N)n[nH]c3c2)nc(NC)n1 [GSK2376236] | 0% | 8% |  | 52% | 24% | 10% | 0% | 28% | 23% | 7% | 31% | 0% | 2% | 26% | 16% | 0% | 7% | 0% | 0% | 0%
21 | CC(=O)c1cccc(NC(=O)NC2CCN(c3ccnc(Nc4ccc(F)cc4)n3)C2)c1 (centres unmarked) [GSK1379710] | 15% | 4% | 0% | 22% | 3% | 0% | 0% | 0% | 29% | 21% | 14% | 0% | 30% | 17% | 6% | 0% | 21% | 0% | 5% | 0%
22 | COC(=O)C(NC(=O)NC1CCN(c2ccnc(Nc3ccc(F)cc3)n2)C1)c1ccccc1 (centres unmarked) [GSK1379712] | 13% | 22% | 31% | 37% | 12% | 0% | 0% | 0% | 22% | 22% | 18% | 0% | 38% | 0% | 11% | 0% | 7% | 0% | 8% | 8%
23 | Cc1c(Cn2c3ccccc3n3c(=O)cc(N4CCOCC4)nc23)cccc1C(F)(F)F [GSK2306394] | 3% | 0% | 0% | 4% | 0% | 13% | 0% | 15% | 0% | 0% | 0% | 4% | 30% | 5% | 1% | 0% | 11% | 0% | 9% | 0%
24 | Cc1cnc(N)c(/C=C/c2cncc(C(=O)NCCc3ccc(Cl)cc3Cl)c2)c1.Cl [GSK190937] | 0% | 0% | 71% | 45% | 3% | 4% | 0% | 22% | 0% | 9% | 0% | 0% | 2% | 0% | 0% | 0% | 20% | 0% | 19% | 0%
25 | O=c1cc(N2CCOCC2)nc2n(Cc3ccccc3F)ccn12 [GSK2297428] | 0% | 0% | 0% | 0% | 47% | 5% | 0% | 8% | 0% | 5% | 0% | 0% | 0% | 3% | 0% | 0% | 0% | 0% | 0% | 0%
26 | COc1cccc(NC(=O)Nc2ccc(C)c(-c3ccc(C(=O)Nc4ccncc4)cc3)c2)c1 [GSK1398474] | 23% | 0% | 0% | 0% | 0% | 18% | 0% | 12% | 40% | 16% | 0% | 0% | 0% | 7% | 19% | 0% | 22% | 18% | 8% | 0%
27 | Cn1cnc2c(N)ncnc21 [SKF-97623] | 0% | 0% | 38% | 26% | 0% | 0% | 0% | 0% | 0% | 23% | 100% | 0% | 0% | 0% | 8% | 0% | 2% | 0% | 0% | 0%
28 | Cn1cncc1-c1cc2c(Nc3ccc(OCc4ccccc4)cc3)ncnc2cn1 [GW281179] | 8% | 0% | 82% | 74% | 13% | 9% | 0% | 11% | 0% | 30% | 0% | 0% | 0% | 3% | 0% | 0% | 9% | 3% | 36% | 10%
29 | CC(=O)c1c(C)c2cnc(Nc3ccc(N4CCNCC4)cn3)nc2n(C2CCCC2)c1=O | 0% | 0% | 0% | 0% | 0% | 15% | 0% | 0% | 0% | 14% | 0% | 0% | 0% | 0% | 0% | 0% | 1% | 0% | 0% | 0%
30 | COC(=O)C(Cc1ccccc1)NC(=O)NC1CCN(c2ccnc(Nc3ccc(F)cc3)n2)C1 (centres unmarked) [GSK1379714] | 0% | 15% | 9% | 20% | 24% | 14% | 0% | 1% | 18% | 6% | 0% | 0% | 19% | 5% | 10% | 1% | 9% | 2% | 13% | 0%
31 | CCn1c(-c2c(N)noc2C)nc2cnccc21 [SB-737856] | 25% | 0% | 0% | 0% | 0% | 12% | 0% | 6% | 23% | 28% | 0% | 16% | 8% | 15% | 0% | 0% | 22% | 0% | 15% | 0%
